# Laboratory results as given in PubChem BioAssay (Tox21).
# “And” between values parts separate entries of the source, which are not always exact repeats. Equal entries are not always repeated. Inconclusive results are not listed. Entries that show only a call come without a potency. A structure can be active in one record and inactive in another. The source made the active and inactive calls. Calls come from the whole dose curve; as a rule, active = well fitted curve in the direction sought with a large enough effect in the repeat runs; inconclusive = weak or mixed curves; inactive = no such curve, though single readings can be large; an effect the other way counts as inactive or inconclusive.
# Tests used:
# [1] = qHTS RealTime-Glo MT Cell Viability Assay in HepG2 cells - 40 hour (AID 1224870); note: nearly all actives have a fitted effect of over 50% in size; note: potency is the fitted concentration of half-maximal effect
# Summary of the method: (§1)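 Real-time viability: cells seeded at 600 per well together with NanoLuc and cell-permeant prosubstrate, compounds added after 5 h incubation. Luminescence tracked at 0, 8, 16, 24, 32 and 40 h of exposure.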
# [2] = A CellTox Green Cytotoxicity Assay to monitor cytotoxicity in HEK293 cells - 40 hour (AID 1224871); note: nearly all actives have a fitted effect of over 45% in size; note: potency is the fitted concentration of half-maximal effect
# Summary of the method: (§2)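 Real-time, in one plate: 600 HEK293 cells/well with dead-cell DNA dye, pinned compound after 5 h, 37 C incubation over 40 h; viable cells give no appreciable fluorescence.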
# [3] = qHTS RealTime-Glo MT Cell Viability Assay in HEK293 cells - 16 hour (AID 1224872); note: nearly all actives have a fitted effect of over 50% in size; note: potency is the fitted concentration of half-maximal effect
# Summary of the method: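 Luminescence generated by NanoLuc from substrate produced by living HEK293 cells served as the viability signal. Each value reflects the reading at its stated time point during continuous 40 h compound exposure at 37 C.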
# [4] = qHTS RealTime-Glo MT Cell Viability Assay in HepG2 cells - 8 hour (AID 1224873); note: nearly all actives have a fitted effect of over 55% in size
# Summary of the method: as §1
# [5] = qHTS RealTime-Glo MT Cell Viability Assay in HEK293 cells - 40 hour (AID 1224874); conditions: RealTime-Glo luminescence; max response: stronger effect = lower value; note: nearly all actives have a fitted effect of over 50% in size; note: potency is the fitted concentration of half-maximal effect
# Summary of the method: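 Kinetic, non-lysing viability readout. Seed HEK293 (600/well) with reagent, incubate 5 h at 37 C/5% CO2, pin 23 nL compound in DMSO, incubate at 37 C, read luminescence at 0, 8, 16, 24, 32, 40 h.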
# [6] = A CellTox Green Cytotoxicity Assay to monitor cytotoxicity in HEK293 cells - 24 hour (AID 1224875); note: nearly all actives have a fitted effect of over 45% in size; note: potency is the fitted concentration of half-maximal effect
# Summary of the method: as §2
# [7] = A CellTox Green Cytotoxicity Assay to monitor cytotoxicity in HepG2 cells - 16 hour (AID 1224876); note: nearly all actives have a fitted effect of over 45% in size; note: potency is the fitted concentration of half-maximal effect
# Summary of the method: (§3)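 Cytotoxicity was tracked as dead-cell DNA fluorescence in HepG2 cells treated with test compounds at 37 C; each time-point value comes from one kinetic series spanning 0, 8, 16, 24, 32 and 40 h.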
# [8] = qHTS RealTime-Glo MT Cell Viability Assay in HepG2 cells - 32 hour (AID 1224877); note: nearly all actives have a fitted effect of over 55% in size; note: potency is the fitted concentration of half-maximal effect
# Summary of the method: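 Tox21 10K library screened in qHTS format on HepG2 cells carrying RealTime-Glo reagents. Compounds were added after a 5 h preincubation, and the luminescent signal from continuous culture was measured repeatedly during 40 h treatment.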
# [9] = A CellTox Green Cytotoxicity Assay to monitor cytotoxicity in HepG2 cells - 24 hour (AID 1224878); note: nearly all actives have a fitted effect of over 45% in size; note: potency is the fitted concentration of half-maximal effect
# Summary of the method: as §3
# [10] = A CellTox Green Cytotoxicity Assay to monitor cytotoxicity in HepG2 cells - 40 hour (AID 1224879); note: nearly all actives have a fitted effect of over 40% in size; note: potency is the fitted concentration of half-maximal effect
# Summary of the method: as §3
SMILES,Potency [1],Potency [2],Potency [3],Potency [4],max response [5],Potency [6],Potency [7],Potency [8],Potency [9],Potency [10],Potency [5]
CCCCOCCOP(=O)(OCCOCCCC)OCCOCCCC,inactive,inactive,inactive,inactive,-16.9% (inactive),inactive,inactive,inactive,–,–,–
Cc1cc(Cl)ccc1OCCCC(=O)O,inactive,inactive,inactive,inactive,5.09% (inactive) and 8.04% (inactive),inactive,inactive,inactive,inactive,inactive,–
c1ccc(N=Nc2ccccc2)cc1,inactive,–,inactive,inactive,-14.7% (inactive) and -11.3% (inactive),inactive,inactive,inactive,inactive,inactive,–
CC(C)Oc1cc(-n2nc(C(C)(C)C)oc2=O)c(Cl)cc1Cl,inactive,682 nM (active) and inactive,–,inactive,–,–,inactive,inactive,inactive,inactive,34.7 µM (active)
Brc1ccc(Oc2cc(Br)c(Br)cc2Br)c(Br)c1,inactive,inactive,–,inactive,–,inactive,inactive,inactive,inactive,inactive,43.6 µM (active)
CCCCN(CCCC)N=O,inactive,inactive,inactive,inactive,-0.0622% (inactive) and 14.1% (inactive),inactive,inactive,inactive,inactive,inactive,–
c1nc[nH]n1,inactive,inactive,inactive,inactive,-1.48% (inactive) and 17.9% (inactive),inactive,inactive,inactive,inactive,inactive,–
Cc1c(COC(=O)[C@@H]2[C@H](/C=C(\Cl)C(F)(F)F)C2(C)C)cccc1-c1ccccc1,inactive,inactive,–,inactive,–,inactive,inactive,inactive,inactive,inactive,19.1 µM (active)
CC(C)(C)c1ccccc1O,inactive,39.4 µM (active),inactive,inactive,-18.3% (inactive) and -0.927% (inactive),–,44.2 µM (active),inactive,49.5 µM (active),49.5 µM (active) and 49 µM (active),–
CCCCCc1cc(O)cc(O)c1,inactive and 49 µM (active),–,24.5 µM (active),–,–,inactive,inactive,inactive and 49 µM (active),–,–,24.5 µM (active)
Oc1cc(Cl)ccc1Cl,inactive,inactive,inactive,inactive,-8.7% (inactive) and -0.256% (inactive),inactive,inactive,inactive,inactive,inactive,–
Cc1ccccc1[N+](=O)[O-],inactive,inactive,inactive,inactive,1.02% (inactive) and 16.9% (inactive),inactive,inactive,inactive,inactive,inactive,–
O=C(O)CC[N+](=O)[O-],inactive,inactive,inactive,inactive,0.345% (inactive) and -3.12% (inactive),inactive,inactive,inactive,inactive,inactive,–
Oc1c(Cl)c(Cl)c(Cl)c(Cl)c1Cl,inactive,inactive,inactive,inactive,–,inactive,inactive,inactive,inactive,inactive,–
CCC(C)c1ccc(O)cc1 (stereo not drawn),inactive,49.4 µM (active) and 43.6 µM (active),inactive,inactive,-20.1% (inactive) and -0.111% (inactive),43.6 µM (active),–,inactive,43.6 µM (active),43.6 µM (active),–
O=Cc1ccco1,inactive,21.1 µM (active),inactive,inactive,-0.5% (inactive),–,inactive,inactive,inactive,inactive,–
CN(C)c1ccc(C(=O)c2ccc(N(C)C)cc2)cc1,inactive,inactive,–,inactive,–,inactive,inactive,inactive,inactive,5.44 µM (active) and 1.95 µM (active),3.47 µM (active)
O=[N+]([O-])c1c(Cl)c(Cl)c(Cl)c(Cl)c1Cl,inactive,21.8 µM (active) and inactive,inactive,inactive,2.95% (inactive) and 16.6% (inactive),inactive,inactive,inactive,inactive,inactive,–
CCCCC(CC)COC(=O)Cl (stereo not drawn),inactive,inactive,inactive,inactive,2.04% (inactive),inactive,inactive,inactive,inactive,inactive,–
CCOC(=O)C(C)OC(=O)c1cc(Oc2ccc(C(F)(F)F)cc2Cl)ccc1[N+](=O)[O-] (stereo not drawn),inactive,inactive,30.7 µM (active),–,-24.2% (inactive),inactive,inactive,inactive,inactive,inactive,–

SMILES,Potency [1],Potency [2],Potency [3],Potency [4],max response [5],Potency [6],Potency [7],Potency [8],Potency [9],Potency [10],Potency [5]
O=C(Nc1ccc(Br)cc1)c1cc(Br)cc(Br)c1O,43.5 µM (active),38.9 µM (active) and inactive,inactive,inactive,–,–,inactive and 43.6 µM (active),–,38.9 µM (active),19.4 µM (active) and 24.5 µM (active) and 23.9 µM (active),17.3 µM (active) and 19.5 µM (active)
Nc1ccc(Cl)cc1N,inactive,21.9 µM (active),–,inactive,–,24.5 µM (active),inactive and 40.4 µM (active),inactive,inactive and 21.9 µM (active),10.2 µM (active) and 21.9 µM (active),–
C#CCOS(=O)OC1CCCCC1Oc1ccc(C(C)(C)C)cc1 (stereo not drawn),inactive,21.9 µM (active),17.4 µM (active) and 19.5 µM (active),–,–,inactive,inactive,–,inactive,inactive,7.77 µM (active) and 21.9 µM (active)
CCOc1cc(Oc2ccc(C(F)(F)F)cc2Cl)ccc1[N+](=O)[O-],inactive,inactive,–,inactive,-24.7% (inactive),inactive,inactive,inactive,inactive,inactive,–
CCCCCCCCC(=O)NCc1ccc(O)c(OC)c1,inactive,inactive,inactive,inactive,8.1% (inactive) and -1.04% (inactive),inactive,inactive,inactive,inactive,inactive,–
Oc1ccc(-c2ccccc2)cc1,inactive,19.2 µM (active),–,inactive,–,inactive,inactive,inactive,inactive and 49 µM (active),inactive and 49 µM (active),–
Cc1cccc(N)c1N,inactive,inactive,inactive,inactive,–,inactive,inactive,inactive,inactive,inactive,–
Nc1c(Cl)cc([N+](=O)[O-])cc1Cl,inactive,inactive,inactive,inactive,-14.9% (inactive),inactive,inactive,inactive,inactive,inactive,–
ClC1C(Cl)C(Cl)C(Cl)C(Cl)C1Cl (stereo not drawn),inactive,–,inactive and 49 µM (active),inactive,–,–,inactive,inactive,inactive and 43.6 µM (active),inactive and 38.9 µM (active),54.9 µM (active)
O=P(O)(O)CCCl,inactive,inactive,inactive,inactive,-0.529% (inactive) and 21.1% (inactive),inactive,inactive,inactive,inactive,inactive,–
CN(C)C(=O)Nc1ccc(Cl)cc1,inactive,inactive,inactive,inactive,-3.64% (inactive) and -10.5% (inactive),inactive,inactive,inactive,inactive,inactive,–
Cc1ccc(N)c(N)c1,inactive,inactive,–,inactive,–,inactive,inactive,inactive,inactive,inactive,–
CC1(C)C(C=C(Cl)Cl)C1C(=O)OC(C#N)c1cccc(Oc2ccccc2)c1 (stereo not drawn),inactive,inactive,inactive,inactive,-14.9% (inactive) and 6.86% (inactive),inactive,inactive,inactive,inactive,inactive,–
O=C(O)C(F)(F)C(F)(F)C(F)(F)C(F)(F)C(F)(F)C(F)(F)C(F)(F)F,inactive,inactive,inactive,inactive,-9.47% (inactive) and 7.44% (inactive),inactive,inactive,inactive,inactive,inactive,–
O=C(NC(=O)c1c(F)cccc1F)Nc1ccc(Cl)cc1,inactive,inactive,inactive,inactive,–,inactive,inactive,inactive,inactive,inactive,–
CCC(=O)O[C@H]1CC[C@H]2[C@@H]3CCC4=CC(=O)CC[C@]4(C)[C@H]3CC[C@]12C,inactive,19.5 µM (active) and 21.3 µM (active),21.9 µM (active) and 23.9 µM (active),inactive,–,19.5 µM (active) and 5.35 µM (active),38.9 µM (active),inactive,43.6 µM (active),49 µM (active) and inactive,19.5 µM (active) and 23.9 µM (active)
O=[N+]([O-])c1ccc(O)c([N+](=O)[O-])c1,inactive,inactive,inactive,inactive,-16% (inactive),–,inactive,inactive,inactive,inactive,–
CCC(C)(c1ccc(O)cc1)c1ccc(O)cc1,inactive,inactive,–,inactive,–,inactive,inactive,inactive,inactive,inactive,24.5 µM (active) and 43.6 µM (active)
Cc1ccc2c(c1N)C(=O)c1ccccc1C2=O,inactive,inactive,8.62 µM (active) and 8.71 µM (active),–,–,inactive,inactive,inactive,inactive,inactive,9.67 µM (active) and 6.92 µM (active)
C#C[C@]1(O)CC[C@H]2[C@@H]3CCC4=CC(=O)CC[C@]4(C)[C@H]3CC[C@@]21C,inactive,49 µM (active),inactive,inactive,-4.36% (inactive) and -16.3% (inactive),–,inactive,inactive,inactive,–,–
